Assay results as given in PubChem BioAssay (Tox21).
Where “and” joins values, the source holds several entries; their conditions need not be identical. Equal values may be shown once. Records with an inconclusive call do not appear. Entries that show only a call come without a potency. Where a structure was tested more than once in an assay, its records may differ in their call. Calls of active or inactive are those of the source. Calls come from the whole dose curve; as a rule, active = well fitted curve in the direction sought with a large enough effect in the repeat runs; inconclusive = weak or mixed curves; inactive = no such curve, though single readings can be large; an effect the other way counts as inactive or inconclusive.

Assays:
[1] = A CellTox Green Cytotoxicity Assay to monitor cytotoxicity in HEK293 cells - 40 hour (AID 1224871); note: nearly all actives have a fitted effect of over 45% in size; note: potency is the fitted concentration of half-maximal effect
Summary of the method: (§1)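 HEK293 cells, 600/well, were preincubated 5 hours and then exposed to compounds at 37 C for up to 40 hours. A cell-impermeant cyanine dye staining dead-cell DNA was read by fluorescence at 0, 8, 16, 24, 32 and 40 h time points.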

[2] = qHTS RealTime-Glo MT Cell Viability Assay in HEK293 cells - 16 hour (AID 1224872); note: nearly all actives have a fitted effect of over 50% in size; note: potency is the fitted concentration of half-maximal effect
Summary of the method: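 Homogeneous bioluminescent viability format in HEK293 cells (600 cells/well). Following 5 h at 37 C/5% CO2, 23 nL compound was pintooled; the signal was measured repeatedly during 40 h incubation.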

[3] = qHTS RealTime-Glo MT Cell Viability Assay in HepG2 cells - 8 hour (AID 1224873); note: nearly all actives have a fitted effect of over 55% in size; note: potency is the fitted concentration of half-maximal effect
Summary of the method: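 HepG2 cells mixed with RealTime-Glo MT reagents (NanoLuc plus cell-permeant prosubstrate) were seeded at 600 cells/well, incubated 5 h at 37 C/5% CO2, then pinned with compounds in DMSO; nonlytic luminescence tracked viability during 40 h treatment.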

[4] = qHTS RealTime-Glo MT Cell Viability Assay in HEK293 cells - 40 hour (AID 1224874); conditions: RealTime-Glo luminescence; max response: stronger effect = lower value; note: nearly all actives have a fitted effect of over 50% in size; note: potency is the fitted concentration of half-maximal effect
Summary of the method: (§2)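 600 cells/well were plated with the nonlytic NanoLuc/prosubstrate reagent, pre-incubated 5 h, then given 23 nL of compound in DMSO. Incubation at 37 C for 40 h, with luminescence from viable-cell-reduced substrate read repeatedly from 0 h.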

[5] = A CellTox Green Cytotoxicity Assay to monitor cytotoxicity in HepG2 cells - 16 hour (AID 1224876); note: nearly all actives have a fitted effect of over 45% in size; note: potency is the fitted concentration of half-maximal effect
Summary of the method: (§3)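 HepG2 cells, 600/well, preincubated 5 h with CellTox Green dye, then exposed to Tox21 compounds in DMSO at 37 C for up to 40 h. Dead-cell DNA fluorescence read at the indicated time point.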

[6] = qHTS RealTime-Glo MT Cell Viability Assay in HepG2 cells - 32 hour (AID 1224877); note: nearly all actives have a fitted effect of over 55% in size; note: potency is the fitted concentration of half-maximal effect
Summary of the method: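 Cell number in HepG2 cultures estimated from NanoLuc luminescence generated by metabolic reduction of a prosubstrate by living cells. The homogeneous, nonlytic format allowed repeated reads at 0, 8, 16, 24, 32 and 40 h of compound exposure.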

[7] = A CellTox Green Cytotoxicity Assay to monitor cytotoxicity in HepG2 cells - 24 hour (AID 1224878); note: nearly all actives have a fitted effect of over 45% in size; note: potency is the fitted concentration of half-maximal effect
Summary of the method: as §3

[8] = A CellTox Green Cytotoxicity Assay to monitor cytotoxicity in HepG2 cells - 40 hour (AID 1224879); note: nearly all actives have a fitted effect of over 40% in size; note: potency is the fitted concentration of half-maximal effect
Summary of the method: as §3

[9] = qHTS RealTime-Glo MT Cell Viability Assay in HEK293 cells - 0 hour (AID 1224880); note: top concentration of the series differs between compounds; nearly all actives have a fitted effect of over 45% in size
Summary of the method: as §2

[10] = A CellTox Green Cytotoxicity Assay to monitor cytotoxicity in HEK293 cells - 24 hour (AID 1224875); note: nearly all actives have a fitted effect of over 45% in size; note: potency is the fitted concentration of half-maximal effect
Summary of the method: as §1

CCCCOCC1CO1 (centres undefined)
Potency [1]: inactive and 19.5 µM (active)
Potency [2]: inactive
Potency [3]: inactive
max response [4]: 4.37% (inactive) and 7.91% (inactive)
Potency [5]: inactive and 43.6 µM (active)
Potency [6]: inactive
Potency [7]: inactive and 38.9 µM (active)
Potency [8]: inactive and 43.6 µM (active)
Potency [9]: inactive

NC(=O)CN1CCCC1=O
Potency [1]: inactive
Potency [2]: inactive
Potency [3]: inactive
max response [4]: 3.12% (inactive) and 0.0955% (inactive)
Potency [10]: inactive
Potency [5]: inactive
Potency [6]: inactive
Potency [7]: inactive
Potency [8]: inactive
Potency [9]: inactive

O=S(=O)(O)C(F)(F)C(F)(F)C(F)(F)C(F)(F)C(F)(F)C(F)(F)C(F)(F)C(F)(F)F
Potency [1]: 33 µM (active) and inactive and 21.9 µM (active)
Potency [2]: inactive
Potency [3]: inactive
max response [4]: -24.5% (inactive) and 0.151% (inactive)
Potency [5]: 18.6 µM (active) and inactive
Potency [6]: inactive
Potency [7]: 18.6 µM (active) and inactive
Potency [8]: 16.5 µM (active) and inactive

CCOP(=S)(OCC)SCSC(C)(C)C
Potency [1]: inactive
Potency [2]: inactive
Potency [3]: inactive
max response [4]: 5.63% (inactive) and -1.38% (inactive)
Potency [10]: inactive
Potency [5]: inactive
Potency [6]: inactive
Potency [7]: inactive
Potency [8]: inactive
Potency [9]: inactive

CCCCCCCCCCCCCl
Potency [1]: inactive and 17.4 µM (active)
Potency [2]: inactive
Potency [3]: inactive
max response [4]: 0% (inactive) and 16.5% (inactive)
Potency [5]: inactive and 13.8 µM (active)
Potency [6]: inactive
Potency [7]: inactive and 12.3 µM (active)
Potency [8]: inactive and 12.3 µM (active)
Potency [9]: inactive

CC(O)CN(CC(C)O)CC(C)O (centres undefined)
Potency [1]: inactive
Potency [2]: inactive
Potency [3]: inactive
max response [4]: 2.85% (inactive) and 7.82% (inactive)
Potency [10]: inactive
Potency [5]: inactive
Potency [6]: inactive
Potency [7]: inactive
Potency [8]: inactive
Potency [9]: inactive

CC[n+]1c(-c2ccccc2)c2cc(N)ccc2c2ccc(N)cc21
Potency [1]: inactive
Potency [2]: 17.3 µM (active) and 23.9 µM (active)
Potency [3]: inactive
Potency [4]: 3.45 µM (active) and 2.13 µM (active)
Potency [10]: inactive
Potency [5]: inactive
Potency [7]: inactive
Potency [8]: inactive
Potency [9]: inactive

CC1=C(C(=O)Nc2ccccc2)SCCO1
Potency [1]: inactive
Potency [2]: inactive
Potency [3]: inactive
max response [4]: -20.6% (inactive) and -17.9% (inactive)
Potency [10]: inactive
Potency [5]: inactive
Potency [6]: inactive
Potency [7]: inactive
Potency [8]: inactive
Potency [9]: inactive

Cc1ccc([N+](=O)[O-])cc1
Potency [1]: inactive
Potency [2]: inactive
Potency [3]: inactive
max response [4]: 7.21% (inactive) and 12.5% (inactive)
Potency [10]: inactive
Potency [5]: inactive
Potency [6]: inactive
Potency [7]: inactive
Potency [8]: inactive
Potency [9]: inactive

CCCCCCCCCC(CC)c1ccc(S(=O)(=O)O)cc1 (centres undefined)
Potency [2]: inactive
Potency [3]: inactive
Potency [4]: 44.1 µM (active)
max response [4]: -25.5% (inactive) and -23.7% (inactive) and -24.7% (inactive)
Potency [5]: 49 µM (active) and 16.9 µM (active) and 42 µM (active)
Potency [6]: inactive
Potency [7]: 54.9 µM (active) and 21.3 µM (active) and 38.9 µM (active)
Potency [8]: 21.3 µM (active) and 38.9 µM (active)

Cn1c(-c2ccccc2)cc(-c2ccccc2)[n+]1C
Potency [1]: inactive
Potency [3]: inactive
Potency [4]: 9.75 µM (active) and 21.9 µM (active)
Potency [10]: inactive
Potency [5]: inactive
Potency [6]: inactive
Potency [7]: inactive
Potency [8]: inactive
Potency [9]: inactive

ClCc1ccccn1
Potency [1]: inactive
Potency [2]: inactive
Potency [3]: inactive
max response [4]: 0.166% (inactive) and 14.2% (inactive)
Potency [10]: inactive
Potency [5]: inactive
Potency [6]: inactive
Potency [7]: inactive
Potency [8]: inactive
Potency [9]: inactive

CC(C)CON=O
Potency [1]: inactive
Potency [2]: inactive
Potency [3]: inactive
max response [4]: 8.89% (inactive) and 0.247% (inactive)
Potency [10]: inactive
Potency [5]: inactive
Potency [6]: inactive
Potency [7]: inactive
Potency [8]: inactive
Potency [9]: inactive

ClC(Cl)=C(Cl)C(Cl)=C(Cl)Cl
Potency [1]: inactive
Potency [2]: inactive
Potency [3]: inactive
max response [4]: 3.65% (inactive) and 8.28% (inactive)
Potency [10]: inactive
Potency [5]: inactive
Potency [6]: inactive
Potency [7]: inactive
Potency [8]: inactive
Potency [9]: inactive

Clc1ccc(C(Cl)(Cl)Cl)cc1
Potency [1]: inactive
Potency [2]: inactive
Potency [3]: inactive
max response [4]: -12.2% (inactive) and -12.9% (inactive)
Potency [10]: inactive
Potency [5]: inactive
Potency [6]: inactive
Potency [7]: inactive
Potency [8]: inactive
Potency [9]: inactive

CCC[CH2][Sn]([Cl])([Cl])[CH2]CCC
Potency [1]: 351 nM (active) and 490 nM (active)
Potency [2]: 198 nM (active) and 174 nM (active)
Potency [3]: 7.86 µM (active) and 8.71 µM (active)
Potency [4]: 88.2 nM (active) and 110 nM (active)
Potency [10]: 556 nM (active) and 2.19 µM (active)
Potency [5]: 2.22 µM (active) and 1.74 µM (active)
Potency [6]: 222 nM (active) and 155 nM (active)
Potency [7]: 442 nM (active) and 436 nM (active)
Potency [8]: 313 nM (active) and 309 nM (active)
Potency [9]: inactive

COc1ccc(C=O)cc1OC
Potency [1]: inactive
Potency [2]: inactive
Potency [3]: inactive
max response [4]: 1.59% (inactive) and -6.52% (inactive)
Potency [10]: inactive
Potency [5]: inactive
Potency [6]: inactive
Potency [7]: inactive
Potency [8]: inactive
Potency [9]: inactive

CCN(CC)C(=O)C(C)Oc1cccc2ccccc12 (centres undefined)
Potency [1]: inactive
Potency [2]: inactive
Potency [3]: inactive
max response [4]: -27.1% (inactive) and -29.7% (inactive)
Potency [10]: inactive
Potency [5]: inactive
Potency [6]: inactive
Potency [7]: inactive
Potency [8]: inactive
Potency [9]: inactive

N#Cc1c(Cl)c(Cl)c(Cl)c(C#N)c1Cl
Potency [1]: 6.79 µM (active) and 5.49 µM (active)
Potency [2]: 3.4 µM (active) and 1.55 µM (active)
Potency [3]: 42.8 µM (active) and 11 µM (active)
Potency [4]: 1.7 µM (active) and 1.1 µM (active)
Potency [10]: 12.1 µM (active) and 9.77 µM (active)
Potency [5]: 24.1 µM (active) and 6.92 µM (active)
Potency [6]: 19.1 µM (active) and 3.89 µM (active)
Potency [7]: 24.1 µM (active) and 3.09 µM (active)
Potency [8]: 19.1 µM (active) and 2.45 µM (active)
Potency [9]: inactive

CCOP(=O)(OCC)OCC
Potency [1]: inactive
Potency [2]: inactive
Potency [3]: inactive
max response [4]: 0.385% (inactive) and 0.0295% (inactive)
Potency [10]: inactive
Potency [5]: inactive
Potency [6]: inactive
Potency [7]: inactive
Potency [8]: inactive
Potency [9]: inactive

CCCCC(C#N)(Cn1cncn1)c1ccc(Cl)cc1 (centres undefined)
Potency [1]: inactive
Potency [2]: inactive
Potency [3]: inactive
Potency [10]: inactive
Potency [5]: inactive
Potency [6]: inactive
Potency [7]: inactive

Clc1cccc(Cl)c1
Potency [1]: inactive
Potency [2]: inactive
Potency [3]: inactive
max response [4]: 0.4% (inactive) and 0.365% (inactive)
Potency [10]: inactive
Potency [5]: inactive
Potency [6]: inactive
Potency [7]: inactive
Potency [8]: inactive
Potency [9]: inactive
